This passage reports outcome and AC50 results from PubChem BioAssay AID2284378 (EPA ToxCast).

Results filed as inconclusive are left out. Active and inactive are the calls of the source. How the source made its calls: active means hit-call score of the fitted dose curve at least 0.9, where 1 is the maximum; inconclusive means response in the unintended direction; inactive means score below 0.9.

The subject of this experiment is frog Retinoid X Receptor beta (RXRb), gene 394278. The experiment in a line: ATG_frRXRb_EcoTox2: Attagene TRANS-FACTORIAL EcoTox-2 HepG2 Assay for frog Retinoid X Receptor beta (RXRb). As for the experimental part: ATG_EcoTox2 is a cell-based, multiplexed assay created by modifying the existing Attagene TRANS-FACTORIAL system to include a panel of nuclear receptors from some or all the following species: human (Homo sapiens), african clawed frog (Xenopus laevis), rainbow trout (Oncorhynchus mykiss), japanese medaka (Oryzias latipes), and zebrafish (Danio rerio). The ECOTOX2-FACTORIAL format uses HepG2, a human liver cell line, with measurements taken at 24 hours after chemical dosing in a 24-well plate. ATG_frRXRb_EcoTox2 is one of 29 assay components calculated in the ATG_EcoTox2 assay. It is designed to make measurements of mRNA induction, a form of inducible reporter, as detected with fluorescence intensity signals by Reverse transcription polymerase chain reaction (RT-PCR) and Capillary electrophoresis technology.The assay endpoint ATG_frRXRb_EcoTox2 was analyzed in the positive analysis fitting direction relative to DMSO as the negative control and baseline of activity. Using a type of inducible reporter, measures of mRNA for gain-of-signal activity can be used to understand the reporter gene at the transcription factor-level as they relate to the gene RXRb. Furthermore, this assay endpoint can be referred to as a primary readout, because this assay has produced multiple assay endpoints where this one serves a reporter gene function. To generalize the intended target to other relatable targets, this assay endpoint is annotated to the nuclear receptor intended target family, where the subfamily is non-steroidal.
Human liver HepG2 cells are transiently transfected with multiple reporter transcription units (MRTUs) in 6-well plates using FuGene 6 reagent (Roche; 3 ml FuGene/1 mg DNA). The MRTU constructs are regulated by a cis-regulating element (promoter). Each RTU expresses a GAL4-UAS that regulates the transcription of a nearby target reporter gene sequence. A major difference between the CIS and TRANS system is that in CIS activities of endogenous TFs are measured, whereas the TRANS assay evaluates changes in activities of exogenous, chimeric NR-Gal4 proteins. […] At the end of 24 hour incubation, total RNA was isolated using TriZol reagent (Invitrogen). The isolated RNA is then reverse-transcribed using oligo(dT) primer and Mo-MLV reverse transcriptase (Invitrogen) with DNAse I (Ambion) treatment for 30 min. The one-tenth of the produced cDNA was amplified by PCR using Taq DNA polymerase (Invitrogen) and two reporter sequence-specific primers. The PCR products were fluorescently labeled by primer extension with 6-arboxyfluorescein (6-FAM) 5'-labeled reporter sequence-specific primer (2 min at 95 C, 20 s at 68 C and 10 min at 72 C) and these products were digested with 5U of HpaI (New England Biolabs) for 2h at 37 C. The fragments were purified using Qiaquick PCR columns (Qiagen), analyzed on an ABI 3130xL genetic analyzer (Applied Biosystems) with peak positions identified by using a set of X-rhodamine (ROX)-labeled MapMarker1000 molecular weight standards (BioVentures). The raw capillary electrophoresis data was processed using Attagraph software (Attagene).
As for `CC(C)(Oc1ccc(Cl)cc1)C(=O)O`, the molecule was classed as inactive.
On to `C[C@@H]1C[C@H]2[C@@H]3CCC4=CC(=O)C=C[C@]4(C)[C@@]3(F)[C@@H](O)C[C@]2(C)[C@@]1(O)C(=O)COP(=O)(O)O`, for which the molecule was called inactive.
With `Cc1cccc(Nc2cc(Cl)nc(SCC(=O)O)n2)c1C`, the AC50 (as a rule, the concentration giving half of the maximal activity seen) is 23.8 µM (active).
In the case of `CC(C)OC(=O)C(C)(C)Oc1ccc(C(=O)c2ccc(Cl)cc2)cc1`, the outcome was inactive.
With `C=C(c1ccc(C(=O)O)cc1)c1cc2c(cc1C)C(C)(C)CCC2(C)C`, the half-maximal activity concentration (AC50) is 0.00172 µM (active).
As for `CC(c1cc2ccccc2s1)N(O)C(N)=O` (centres undefined), the call was inactive.
Turning to `CN(CCOc1ccc(CC2SC(=O)NC2=O)cc1)c1ccccn1` (centres undefined), the call was inactive.
`C[C@]12C=CC(=O)C=C1CC[C@@H]1[C@@H]2C(=O)C[C@@]2(C)[C@H]1CC[C@]2(O)C(=O)CO`: the call was inactive.
Turning to `Cc1ccc(C)c(OCCCC(C)(C)C(=O)O)c1`, the molecule was called inactive.
